# Data: the supplement of paper PMC11732987, “Enantioselective OTUD7B fragment discovery through chemoproteomics screening and high-throughput optimisation” (Communications Chemistry, 2025)
# A number with no mark means an inactive call.
# Experiments:
# Test in all cases: log2 ratio of Biotin-Ahx-Ub-VS probe labelling (fragment/DMSO); higher = less target engagement (more negative = stronger competition), active = hit call of the paper (q ≤ 0.05, log2 ratio ≤ -1)
# Conditions in all cases: compound concentration: 200 uM; treatment time: 3 h
# OTUD6B = molecular target: T1, OTUD6B (UniProt Q8N6M0)
# T1 sequence (whole entry): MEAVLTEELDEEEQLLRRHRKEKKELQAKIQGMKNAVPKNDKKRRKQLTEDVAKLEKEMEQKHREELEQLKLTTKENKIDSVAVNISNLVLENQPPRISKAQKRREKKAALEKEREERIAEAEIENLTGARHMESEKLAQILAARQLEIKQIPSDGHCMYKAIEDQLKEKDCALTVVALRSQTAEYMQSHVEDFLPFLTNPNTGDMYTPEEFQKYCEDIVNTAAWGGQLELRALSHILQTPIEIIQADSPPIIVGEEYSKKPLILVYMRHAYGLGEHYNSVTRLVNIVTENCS
# How it was run: (§1)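 Average log2 ratios of fragment over vehicle were obtained by unpaired t-test from global-median-normalised Spectronaut label-free quantities. Proteins with ≥2 unique peptides were included. HEK293T lysate (495 µg per sample) was treated in triplicate with fragment at 200 µM or vehicle for 3 h, then with Biotin-Ahx-Ub-VS at 0.5 µM final for 1 h, and labelled DUBs were NeutrAvidin-enriched and run by diaPASEF LC-MS/MS.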
# OTUD7B = molecular target: T2, OTUD7B (UniProt Q6GQQ9)
# T2 sequence (whole entry): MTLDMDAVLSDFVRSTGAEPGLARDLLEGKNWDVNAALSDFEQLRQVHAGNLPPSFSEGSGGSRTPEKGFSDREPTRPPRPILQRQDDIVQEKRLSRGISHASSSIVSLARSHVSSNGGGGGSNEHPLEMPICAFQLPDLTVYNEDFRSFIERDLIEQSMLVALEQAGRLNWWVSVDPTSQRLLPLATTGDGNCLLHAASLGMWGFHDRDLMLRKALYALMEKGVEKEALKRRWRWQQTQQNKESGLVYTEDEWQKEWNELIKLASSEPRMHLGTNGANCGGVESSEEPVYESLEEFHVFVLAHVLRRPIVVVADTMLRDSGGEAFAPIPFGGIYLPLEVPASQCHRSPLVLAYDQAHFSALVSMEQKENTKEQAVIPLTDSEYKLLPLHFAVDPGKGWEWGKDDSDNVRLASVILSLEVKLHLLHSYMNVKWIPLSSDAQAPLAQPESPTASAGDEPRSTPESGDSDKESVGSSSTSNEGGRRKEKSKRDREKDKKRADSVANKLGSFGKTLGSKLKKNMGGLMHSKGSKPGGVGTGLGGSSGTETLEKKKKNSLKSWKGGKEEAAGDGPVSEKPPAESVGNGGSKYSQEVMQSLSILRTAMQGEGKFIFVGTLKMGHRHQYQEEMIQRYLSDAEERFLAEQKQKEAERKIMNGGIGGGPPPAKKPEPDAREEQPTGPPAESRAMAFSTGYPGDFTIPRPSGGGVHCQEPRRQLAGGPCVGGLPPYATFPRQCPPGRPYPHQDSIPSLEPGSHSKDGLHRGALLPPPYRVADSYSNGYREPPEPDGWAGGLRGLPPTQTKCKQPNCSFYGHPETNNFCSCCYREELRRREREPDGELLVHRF
# How it was run: as §1
# PRPF8 = PRPF8 (UniProt Q6P2Q9)
# How it was run: as §1
# PSMD7 = molecular target: T3, PSMD7 (UniProt P51665)
# T3 sequence (whole entry): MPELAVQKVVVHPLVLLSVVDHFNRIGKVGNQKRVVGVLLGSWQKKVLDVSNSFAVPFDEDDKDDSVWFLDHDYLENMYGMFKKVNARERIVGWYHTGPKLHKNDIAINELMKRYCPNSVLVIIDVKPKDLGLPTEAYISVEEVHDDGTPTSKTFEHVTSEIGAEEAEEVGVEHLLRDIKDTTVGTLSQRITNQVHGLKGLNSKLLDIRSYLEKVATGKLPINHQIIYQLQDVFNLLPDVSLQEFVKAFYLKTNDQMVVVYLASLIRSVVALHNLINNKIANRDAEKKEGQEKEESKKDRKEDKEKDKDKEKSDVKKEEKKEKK
# How it was run: as §1
# UCHL1 = UCHL1 (UniProt P09936)
# UCHL1, sequence (P09936 whole entry, looked up): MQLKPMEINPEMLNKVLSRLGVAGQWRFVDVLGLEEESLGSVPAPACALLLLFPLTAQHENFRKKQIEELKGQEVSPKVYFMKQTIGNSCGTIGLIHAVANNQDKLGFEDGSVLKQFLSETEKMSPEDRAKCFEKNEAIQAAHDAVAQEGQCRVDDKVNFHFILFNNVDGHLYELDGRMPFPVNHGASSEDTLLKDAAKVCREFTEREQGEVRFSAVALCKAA
# How it was run: as §1
# UCHL3 = molecular target: T4, UCHL3 (UniProt P15374)
# T4 sequence (whole entry): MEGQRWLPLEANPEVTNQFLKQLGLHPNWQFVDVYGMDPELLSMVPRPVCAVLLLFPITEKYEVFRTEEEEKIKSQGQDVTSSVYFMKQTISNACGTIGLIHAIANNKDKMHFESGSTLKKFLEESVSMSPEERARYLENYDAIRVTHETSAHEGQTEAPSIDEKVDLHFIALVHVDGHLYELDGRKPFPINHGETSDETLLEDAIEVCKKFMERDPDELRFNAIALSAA
# How it was run: as §1
# UCHL5 = molecular target: T5, UCHL5 (UniProt Q9Y5K5)
# T5 sequence (whole entry): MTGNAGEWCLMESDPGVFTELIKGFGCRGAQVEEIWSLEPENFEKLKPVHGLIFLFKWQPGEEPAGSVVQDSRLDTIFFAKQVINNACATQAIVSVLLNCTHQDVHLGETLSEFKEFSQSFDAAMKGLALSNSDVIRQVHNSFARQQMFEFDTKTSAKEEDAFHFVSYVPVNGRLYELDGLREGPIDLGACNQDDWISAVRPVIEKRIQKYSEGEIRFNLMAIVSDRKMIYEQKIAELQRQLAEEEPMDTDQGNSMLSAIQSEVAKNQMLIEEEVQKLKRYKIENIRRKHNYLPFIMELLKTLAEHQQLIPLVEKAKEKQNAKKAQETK
# How it was run: as §1
# USP10 = USP10 (UniProt Q14694)
# USP10, sequence (Q14694 whole entry): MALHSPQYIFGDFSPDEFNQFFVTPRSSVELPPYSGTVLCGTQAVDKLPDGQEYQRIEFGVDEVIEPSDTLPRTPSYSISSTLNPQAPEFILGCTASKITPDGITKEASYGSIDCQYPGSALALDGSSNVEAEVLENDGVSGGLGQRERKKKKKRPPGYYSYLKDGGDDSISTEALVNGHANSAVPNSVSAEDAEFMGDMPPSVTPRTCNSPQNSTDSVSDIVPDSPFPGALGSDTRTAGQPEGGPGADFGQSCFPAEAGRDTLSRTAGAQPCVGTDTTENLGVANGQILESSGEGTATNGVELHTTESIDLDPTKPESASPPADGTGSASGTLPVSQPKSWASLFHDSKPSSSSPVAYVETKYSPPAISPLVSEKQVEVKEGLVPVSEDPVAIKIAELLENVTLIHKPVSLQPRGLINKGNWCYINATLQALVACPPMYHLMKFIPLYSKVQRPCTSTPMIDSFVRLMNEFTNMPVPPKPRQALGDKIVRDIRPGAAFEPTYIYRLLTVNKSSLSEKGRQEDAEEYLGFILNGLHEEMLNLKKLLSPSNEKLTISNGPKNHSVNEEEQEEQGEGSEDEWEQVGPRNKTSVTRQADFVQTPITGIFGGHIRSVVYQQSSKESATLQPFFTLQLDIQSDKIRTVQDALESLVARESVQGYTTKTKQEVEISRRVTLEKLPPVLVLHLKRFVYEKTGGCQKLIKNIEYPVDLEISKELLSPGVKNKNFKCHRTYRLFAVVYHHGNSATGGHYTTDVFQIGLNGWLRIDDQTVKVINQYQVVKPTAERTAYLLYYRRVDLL
# How it was run: as §1
# USP15 = molecular target: T6, USP15 (UniProt Q9Y4E8)
# T6 sequence (whole entry): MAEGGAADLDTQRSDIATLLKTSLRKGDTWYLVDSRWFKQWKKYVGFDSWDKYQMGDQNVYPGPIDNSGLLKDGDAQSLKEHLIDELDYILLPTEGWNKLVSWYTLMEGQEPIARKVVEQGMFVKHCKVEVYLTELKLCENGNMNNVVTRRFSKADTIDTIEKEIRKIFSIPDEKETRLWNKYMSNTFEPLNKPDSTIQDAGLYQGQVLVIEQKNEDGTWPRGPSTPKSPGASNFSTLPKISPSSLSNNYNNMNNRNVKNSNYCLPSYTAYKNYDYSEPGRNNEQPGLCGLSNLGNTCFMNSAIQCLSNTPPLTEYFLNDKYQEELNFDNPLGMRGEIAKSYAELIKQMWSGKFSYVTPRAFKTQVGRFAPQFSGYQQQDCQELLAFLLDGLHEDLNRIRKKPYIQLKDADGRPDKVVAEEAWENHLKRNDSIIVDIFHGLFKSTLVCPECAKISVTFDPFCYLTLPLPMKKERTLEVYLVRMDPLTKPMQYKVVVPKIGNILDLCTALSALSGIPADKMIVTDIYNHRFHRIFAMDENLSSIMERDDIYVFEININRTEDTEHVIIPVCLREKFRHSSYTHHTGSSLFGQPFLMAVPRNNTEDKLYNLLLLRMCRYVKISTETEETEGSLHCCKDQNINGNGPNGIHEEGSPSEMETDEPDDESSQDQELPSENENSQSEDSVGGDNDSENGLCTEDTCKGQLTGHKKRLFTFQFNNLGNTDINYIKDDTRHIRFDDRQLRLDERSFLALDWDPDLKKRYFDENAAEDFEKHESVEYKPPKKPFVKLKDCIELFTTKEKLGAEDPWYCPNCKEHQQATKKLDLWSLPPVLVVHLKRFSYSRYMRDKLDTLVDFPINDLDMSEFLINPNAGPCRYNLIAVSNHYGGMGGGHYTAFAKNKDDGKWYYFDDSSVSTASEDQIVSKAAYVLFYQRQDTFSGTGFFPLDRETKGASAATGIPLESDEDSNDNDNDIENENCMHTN
# How it was run: as §1
# USP16 = USP16 (UniProt Q9Y5T5)
# USP16, sequence (Q9Y5T5 whole entry, looked up): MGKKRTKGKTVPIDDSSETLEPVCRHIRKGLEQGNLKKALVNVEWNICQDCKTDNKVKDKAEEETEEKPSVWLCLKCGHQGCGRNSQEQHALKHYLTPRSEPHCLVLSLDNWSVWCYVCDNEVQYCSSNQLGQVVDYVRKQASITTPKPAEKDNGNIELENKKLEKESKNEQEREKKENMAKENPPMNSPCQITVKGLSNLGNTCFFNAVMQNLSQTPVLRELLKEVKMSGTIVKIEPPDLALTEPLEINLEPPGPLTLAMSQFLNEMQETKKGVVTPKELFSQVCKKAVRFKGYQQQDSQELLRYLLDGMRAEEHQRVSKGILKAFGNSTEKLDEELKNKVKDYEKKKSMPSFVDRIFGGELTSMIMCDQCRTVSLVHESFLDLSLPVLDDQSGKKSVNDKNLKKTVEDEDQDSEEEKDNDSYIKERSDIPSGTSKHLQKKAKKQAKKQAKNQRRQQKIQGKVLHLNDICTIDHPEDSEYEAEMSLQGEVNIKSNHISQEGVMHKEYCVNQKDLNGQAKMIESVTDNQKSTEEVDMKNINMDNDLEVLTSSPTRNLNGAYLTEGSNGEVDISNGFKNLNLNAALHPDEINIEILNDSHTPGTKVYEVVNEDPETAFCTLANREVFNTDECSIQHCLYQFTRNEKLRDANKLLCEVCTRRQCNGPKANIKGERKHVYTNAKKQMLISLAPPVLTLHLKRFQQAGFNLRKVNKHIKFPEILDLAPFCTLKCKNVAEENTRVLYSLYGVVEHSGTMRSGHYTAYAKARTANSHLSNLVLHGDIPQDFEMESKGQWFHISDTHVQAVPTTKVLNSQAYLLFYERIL
# How it was run: as §1
smiles,measurement,setting,value
O=C(CCl)N1CCC(S(=O)(=O)c2ccc(F)cc2)CC1,log2 ratio of Biotin-Ahx-Ub-VS probe labelling,OTUD6B,-0.129
same,log2 ratio of Biotin-Ahx-Ub-VS probe labelling,OTUD7B,-0.758
same,log2 ratio of Biotin-Ahx-Ub-VS probe labelling,PRPF8,-0.03
same,log2 ratio of Biotin-Ahx-Ub-VS probe labelling,PSMD7,-0.129
same,log2 ratio of Biotin-Ahx-Ub-VS probe labelling,UCHL1,-1.14 (active)
same,log2 ratio of Biotin-Ahx-Ub-VS probe labelling,UCHL3,0.498
same,log2 ratio of Biotin-Ahx-Ub-VS probe labelling,UCHL5,-0.128
same,log2 ratio of Biotin-Ahx-Ub-VS probe labelling,USP10,-0.175
same,log2 ratio of Biotin-Ahx-Ub-VS probe labelling,USP15,-0.327
same,log2 ratio of Biotin-Ahx-Ub-VS probe labelling,USP16,0.341
